# Reference: PubChem BioAssay (NCATS)
# Where “and” joins values, the source holds several entries; their conditions need not be identical. Equal values may be shown once. Results filed as inconclusive are left out. Calls of active or inactive are those of the source. Unless noted, calls come from the whole dose curve; as a rule, active = well fitted curve in the direction sought with a large enough effect; inconclusive = small, poorly fitted or top-dose-only effect, or another doubt; inactive = no such curve, though single readings can be large; an effect the other way counts as inactive or inconclusive.
# Columns and labels:
# [1] = Primary qHTS for inhibitors of nuclear receptor binding SET domain protein 2 (NSD2) in an isogenic RCH-ACV NSD2 p.E1099K mutant (9B) (AID 1645876); note: nearly all actives have a fitted effect of over 70% in size; note: potency is the fitted concentration of half-maximal effect
# [2] = Primary qHTS for inhibitors of nuclear receptor binding SET domain protein 2 (NSD2) in an RCH-ACV wild type WT cells (2C) (AID 1645877); note: nearly all actives have a fitted effect of over 70% in size; note: potency is the fitted concentration of half-maximal effect
# [3] = target: Catechol O-methyltransferase (Homo sapiens) (UniProt P21964); assay: Confirmatory Screen for Target Class Profiling of Small Molecule Inhibitors of Methyltransferases (AID 1745852; calls by dose curve; note: potency is the fitted concentration of half-maximal effect; for activity change, negative = inhibition: % is set by controls: 0 for no effect and ±100 for the full control effect); details: MTase-Glo luminescence, SAH detection, recombinant enzyme; measured here: COMT max response; stronger effect = lower value
# Chain of Catechol O-methyltransferase (Homo sapiens) (P21964 whole entry, looked up): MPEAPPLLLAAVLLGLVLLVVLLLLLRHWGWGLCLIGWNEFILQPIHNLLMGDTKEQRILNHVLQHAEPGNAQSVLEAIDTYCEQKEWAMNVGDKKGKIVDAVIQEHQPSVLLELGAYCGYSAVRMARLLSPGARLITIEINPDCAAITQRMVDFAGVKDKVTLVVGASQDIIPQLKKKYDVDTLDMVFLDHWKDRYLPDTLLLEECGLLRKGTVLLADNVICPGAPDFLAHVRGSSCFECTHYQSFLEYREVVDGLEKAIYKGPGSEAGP
# [4] = target: Guanidinoacetate N-methyltransferase (Homo sapiens) (UniProt Q14353); assay: as above; details: activity change, negative = inhibition: at 57.3 µM (top of the series) unless noted
# [5] = target: Nicotinamide N-methyltransferase (Homo sapiens) (UniProt P40261); assay: as above; details: MTase-Glo luminescence, SAH detection, recombinant enzyme; measured here: NNMT max response; stronger effect = lower value
# Chain of Nicotinamide N-methyltransferase (Homo sapiens) (P40261 whole entry, looked up): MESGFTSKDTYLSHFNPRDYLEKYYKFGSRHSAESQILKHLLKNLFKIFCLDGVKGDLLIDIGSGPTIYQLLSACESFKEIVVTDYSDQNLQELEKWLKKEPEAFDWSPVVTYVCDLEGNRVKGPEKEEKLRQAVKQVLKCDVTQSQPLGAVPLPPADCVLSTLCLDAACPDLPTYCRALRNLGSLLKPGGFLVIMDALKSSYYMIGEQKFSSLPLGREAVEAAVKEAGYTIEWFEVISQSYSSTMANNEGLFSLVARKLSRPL
# [6] = target: Phenylethanolamine N-methyltransferase (Homo sapiens) (UniProt P11086); assay: as above; details: MTase-Glo luminescence, SAH detection, recombinant enzyme; measured here: PNMT max response; stronger effect = lower value
# Chain of Phenylethanolamine N-methyltransferase (Homo sapiens) (P11086 whole entry, looked up): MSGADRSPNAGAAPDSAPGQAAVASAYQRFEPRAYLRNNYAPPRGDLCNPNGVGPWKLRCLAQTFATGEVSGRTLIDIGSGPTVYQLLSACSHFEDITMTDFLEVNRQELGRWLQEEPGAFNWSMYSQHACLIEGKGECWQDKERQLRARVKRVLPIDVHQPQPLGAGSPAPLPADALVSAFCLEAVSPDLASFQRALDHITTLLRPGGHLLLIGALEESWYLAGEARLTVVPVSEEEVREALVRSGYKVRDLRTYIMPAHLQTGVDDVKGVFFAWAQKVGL
# [7] = NCATS anti-infectives library activity on HEK293 viability as a counter-qHTS vs the C. elegans viability qHTS (AID 1745854);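 note: HEK293 cells exposed to compounds for 24 hr before the viability read; % is set by controls: 0 for no effect and ±100 for the full control effect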
# Summary of the method: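 Compound titrations (final up to 41.7 uM) were incubated with HEK293 cells for 24 hr at 37C under 5% CO2. Viable cells were quantified with CellTiter-Glo after 10 min at ambient temperature.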
# [8] = NCATS anti-infectives library activity on the primary C. elegans qHTS viability assay (AID 1745855; calls by dose curve; note: potency is the fitted concentration of half-maximal effect)
# Summary of the method: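 Titration-based screen in worms: eggs hatched overnight in M9, L1 larvae fed TOP10 capsules in S medium with compound, incubated 21 °C for 7 days; fluorescent objects gated by size and intensity at days 0, 3 and 7.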
SMILES,Potency [1],Potency [2],activity [3],"activity change, negative = inhibition [4]",activity [5],activity [6],outcome [7],Potency [4],Potency [8]
Cc1cn(CCN2CCN(c3ccccc3-c3cc(C#N)cc(C(=O)NCCCN4CCCC4)c3)CC2)c2ccccc12,6.49 µM (active) and 6.61 µM (active),5.78 µM (active) and 6.61 µM (active),3.99%,10.2%,-4.29%,2.94%,–,–,–
CC(C)CCNC(=O)[C@H](CC(C)C)NC(=O)[C@H]1O[C@@H]1C(=O)O,inactive,inactive,–,–,–,–,inactive,–,–
C=C1C(=O)O[C@@H]2C3=C(C)CCC[C@]3(C)CC[C@@]12O,2.3 µM (active),1.29 µM (active),-87.7%,-4.1%,-7.46%,-3.37%,–,–,–
COc1cc2nc(N3CCN(C(=O)c4ccco4)C4CCCCC43)nc(N)c2cc1OC (configuration not stated),2.3 µM (active),3.65 µM (active),-2.31%,0%,-31.3%,0.0711%,–,–,–
C[C@]12CC[C@@H]3c4ccc(O)c(O)c4CC[C@H]3[C@@H]1CCC2=O,18.3 µM (active),11.5 µM (active),-61.7%,-3.15%,-14.2%,-20.6%,–,–,–
C=C1C(=O)OC2/C=C(\CO)CC/C=C(\C=O)C(OC)C(OC(=O)C(C)CC)C12 (configuration not stated),7.96 µM (active),5.02 µM (active),-88.5%,0% [at 29.8 µM],4.11%,1.39%,–,–,–
CCCCCc1ccc(/C=C/C(=O)Nc2cc(Cl)ccc2C(=O)O)cc1,inactive,inactive,-6.7%,–,-47.8%,-21.5%,–,42.9 µM (active),–
CC(C)(CNC(=O)c1cccc(-c2noc(C(F)(F)F)n2)c1)c1coc(-c2ccccc2)n1,20.9 µM (active),23.5 µM (active),–,–,–,–,inactive,–,–
O=C(c1ccccc1)c1c(O)cc(O)cc1O[C@@H]1O[C@H](CO)[C@@H](O)[C@H](O)[C@H]1O,inactive,inactive,-80.6%,-2.61%,-5.29%,-6.01%,–,–,–
O=C(NCCCc1ccccc1)c1cccc(-c2cc(O)c3ncccc3c2)c1,12.9 µM (active),3.65 µM (active),-82.7%,-1.73%,-28.1%,4.23%,–,–,–
COc1c(CCC(=O)O)cccc1O[C@@H]1O[C@H](CO)[C@@H](O)[C@H](O)[C@H]1O,inactive,inactive,-74.9%,2.56%,0.561%,-9.51%,–,–,–
C=C1C(=O)O[C@@H]2/C=C(\CO)CC/C=C(/C=O)C[C@H](O)[C@@H]12,7.28 µM (active),4.09 µM (active),-86.9%,-3.06%,4.28%,0.589%,–,–,–
C/C=C(/C)C(=O)O[C@H]1C=C(CO)C(=O)[C@H](OC(=O)/C(C)=C/CO)[C@H]1C(C)C,1.79 µM (active),1.79 µM (active),-55.6%,-5.13%,-3.04%,-1.6%,–,–,–
C=C1C(=O)OC2/C=C(\C)CC/C=C(\C=O)C(OC)C(OC(=O)C(C)CC)C12 (configuration not stated),7.13 µM (active),2.84 µM (active),-70.5%,-5.12%,-2.69%,-0.332%,–,–,–
O=C(NO)c1ccc(CC(=O)N(CCO)c2ccccc2)cc1,16.3 µM (active),14.5 µM (active),–,–,–,–,inactive,–,–
Cc1ccc(C)c(-c2cc(C(F)(F)F)nn2-c2ccc(S(N)(=O)=O)cc2)c1,20.5 µM (active),25.8 µM (active),-7.64%,-5.49%,-48.6%,-4.27%,–,–,–
O=C1Cc2c([nH]c3ccc(Br)cc23)-c2ncccc2N1,2.9 µM (active),2.58 µM (active),-8.4%,-5.35%,-15.4%,-7.69%,–,–,–
NS(=O)(=O)c1ccc(NC(=O)Nc2ccc(F)cc2)cc1,inactive,inactive,–,–,–,–,inactive,–,12.9 µM (active)
COc1ccc(CCc2nc3c(C)c(-c4c(C)noc4C)c(C)cc3n2CCN2CCOCC2)cc1,18.3 µM (active),18.3 µM (active),6.34%,5.22%,-28%,1.27%,–,–,–
Cc1cc2ncc(C(=O)NCC(C)(C)NCC(=O)N3CCC[C@H]3C#N)cn2n1,inactive,inactive,–,–,–,–,inactive,–,–
Cc1sc2c(c1C)C(c1ccc(Cl)cc1)=N[C@H](CC(=O)NCCCCNC(=O)COc1cccc3c1C(=O)N([C@H]1CCC(=O)NC1=O)C3=O)c1nnc(C)n1-2,0.23 µM (active),0.129 µM (active),-0.126%,0%,-57.3%,3.3%,–,–,–
